Holding throughout (test): DAPPL (digital affinity profiling via proximity ligation, sequencing); 10 mM Tris-HCl pH 7.5, 50 mM NaCl, 1 mM DTT, 4% glycerol, room temperature, 30 min; GST-TFs on glutathione beads, 16-mer random dsDNA library, 0.1% formaldehyde crosslink after washing; high values mean tight binding
The target of one experiment is T1, FEV (Homo sapiens, UniProt Q99581 1-238).
T1 sequence: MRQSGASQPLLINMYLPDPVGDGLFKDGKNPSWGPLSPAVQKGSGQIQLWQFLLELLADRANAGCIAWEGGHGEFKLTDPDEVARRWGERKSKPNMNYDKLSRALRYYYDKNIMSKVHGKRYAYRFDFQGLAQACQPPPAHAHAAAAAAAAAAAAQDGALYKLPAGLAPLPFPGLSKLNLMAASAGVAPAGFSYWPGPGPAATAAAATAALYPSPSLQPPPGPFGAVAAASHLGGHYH
As to conditions: protein: recombinant; tags: N-terminal GST; dsDNA, one strand shown. The gist of the method: (§1)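 Binding signal is each hexamer's read frequency for a factor divided by its frequency in the tag-only sample. The factors were GST-fused human transcription factors from yeast, captured on glutathione beads, DNA-barcoded and pooled with that sample. Pools were incubated with 200 nmole of a random double-stranded 16-mer DNA library in Tris/NaCl/DTT/glycerol buffer at room temperature for 30 min, then washed, crosslinked with 0.1% formaldehyde, proximity-ligated with BsaI/T4 ligase (1 h, 37 °C), PCR-amplified and sequenced on an Illumina NextSeq500.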

A further experiment has as its target ETV5 (Homo sapiens, UniProt P41161 1-510). As to conditions: protein: recombinant; tags: N-terminal GST; dsDNA, one strand shown. The method in brief:
as §1

The next experiment has as its target HSF1 (Homo sapiens, UniProt Q00613 1-529). Conditions: protein: recombinant; tags: N-terminal GST; chain copies: 3; dsDNA, one strand shown. The method in brief: as §1
In a further experiment the target is T2, SPIC (Homo sapiens, UniProt Q8N5J4 1-248).
T2 sequence: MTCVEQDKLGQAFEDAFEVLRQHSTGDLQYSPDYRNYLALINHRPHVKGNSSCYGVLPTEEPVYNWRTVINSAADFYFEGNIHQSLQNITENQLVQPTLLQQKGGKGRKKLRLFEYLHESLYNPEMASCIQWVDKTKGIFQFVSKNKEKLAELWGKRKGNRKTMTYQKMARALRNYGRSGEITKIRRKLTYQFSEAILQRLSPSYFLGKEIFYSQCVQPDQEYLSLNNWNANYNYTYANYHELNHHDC
Conditions: protein: recombinant; tags: N-terminal GST; dsDNA, one strand shown. The gist of the method:
as §1

Another experiment addresses ELF4 (Homo sapiens, UniProt Q99607 1-663). As to conditions: protein: recombinant; tags: N-terminal GST; dsDNA, one strand shown. The method in brief: as §1
A further experiment addresses T3, ELK4 (Homo sapiens, UniProt P28324-2 1-405).
T3 sequence: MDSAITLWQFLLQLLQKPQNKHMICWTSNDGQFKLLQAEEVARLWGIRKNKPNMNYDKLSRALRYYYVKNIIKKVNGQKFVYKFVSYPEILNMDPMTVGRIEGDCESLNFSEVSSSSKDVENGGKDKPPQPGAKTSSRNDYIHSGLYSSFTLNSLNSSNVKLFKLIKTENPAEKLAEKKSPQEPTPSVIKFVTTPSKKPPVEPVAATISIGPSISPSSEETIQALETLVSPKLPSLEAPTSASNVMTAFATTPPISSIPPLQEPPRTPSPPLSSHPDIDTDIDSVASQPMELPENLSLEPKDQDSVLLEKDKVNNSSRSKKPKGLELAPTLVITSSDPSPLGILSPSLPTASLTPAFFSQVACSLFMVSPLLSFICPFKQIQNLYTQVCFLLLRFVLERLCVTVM
Conditions: protein: recombinant; tags: N-terminal GST; dsDNA, one strand shown. The gist of the method:
as §1

The next experiment addresses T4, ETV2 (Homo sapiens, UniProt O00321 1-342).
T4 sequence: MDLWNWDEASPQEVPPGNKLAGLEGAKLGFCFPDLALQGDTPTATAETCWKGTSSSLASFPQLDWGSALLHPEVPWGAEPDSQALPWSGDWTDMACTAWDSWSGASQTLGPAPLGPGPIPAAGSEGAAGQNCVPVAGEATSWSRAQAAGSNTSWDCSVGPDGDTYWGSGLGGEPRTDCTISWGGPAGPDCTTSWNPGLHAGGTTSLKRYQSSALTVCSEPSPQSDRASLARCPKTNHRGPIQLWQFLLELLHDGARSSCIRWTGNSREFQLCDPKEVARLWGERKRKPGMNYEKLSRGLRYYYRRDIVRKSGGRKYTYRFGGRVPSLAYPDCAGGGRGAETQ
As to conditions: protein: recombinant; tags: N-terminal GST; dsDNA, one strand shown. The method in brief: as §1

In a further experiment the target is T5, ELF3 (Homo sapiens, UniProt P78545 1-371).
T5 sequence: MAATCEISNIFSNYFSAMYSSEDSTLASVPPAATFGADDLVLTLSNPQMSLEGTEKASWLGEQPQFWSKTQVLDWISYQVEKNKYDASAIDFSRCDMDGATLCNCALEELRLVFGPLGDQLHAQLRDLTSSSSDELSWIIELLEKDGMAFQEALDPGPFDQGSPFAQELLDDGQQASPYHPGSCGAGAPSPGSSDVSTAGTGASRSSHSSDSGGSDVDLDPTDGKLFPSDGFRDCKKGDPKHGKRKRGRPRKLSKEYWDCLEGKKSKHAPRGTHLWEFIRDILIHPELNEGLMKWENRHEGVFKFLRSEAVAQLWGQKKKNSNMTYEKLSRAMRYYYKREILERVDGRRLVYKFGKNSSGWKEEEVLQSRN
As to conditions: protein: recombinant; tags: N-terminal GST; dsDNA, one strand shown. The gist of the method: as §1

A further experiment concerns the target CRX (Homo sapiens, UniProt O43186 1-299). As to conditions: protein: recombinant; tags: N-terminal GST; dsDNA, one strand shown. The method in brief: as §1
Another experiment concerns the target ETV1 (Homo sapiens, UniProt P50549 1-477). As to conditions: protein: recombinant; tags: N-terminal GST; dsDNA, one strand shown. The gist of the method: as §1
The target of another experiment is T6, ERF (Homo sapiens, UniProt P50548 1-548).
T6 sequence: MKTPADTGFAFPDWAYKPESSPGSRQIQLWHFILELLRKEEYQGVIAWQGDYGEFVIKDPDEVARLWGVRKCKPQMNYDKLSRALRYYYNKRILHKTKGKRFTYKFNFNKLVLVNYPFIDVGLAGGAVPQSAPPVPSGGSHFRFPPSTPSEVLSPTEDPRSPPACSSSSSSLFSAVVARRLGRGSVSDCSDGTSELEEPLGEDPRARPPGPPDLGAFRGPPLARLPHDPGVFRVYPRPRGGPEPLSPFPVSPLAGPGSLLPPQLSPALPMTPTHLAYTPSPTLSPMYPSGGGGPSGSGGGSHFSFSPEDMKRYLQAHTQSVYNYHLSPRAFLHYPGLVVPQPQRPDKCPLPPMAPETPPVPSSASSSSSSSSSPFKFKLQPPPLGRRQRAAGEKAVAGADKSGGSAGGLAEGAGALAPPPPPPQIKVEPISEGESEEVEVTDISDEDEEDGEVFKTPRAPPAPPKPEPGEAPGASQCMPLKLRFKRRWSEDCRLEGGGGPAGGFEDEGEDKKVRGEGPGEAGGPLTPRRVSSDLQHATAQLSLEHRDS
As to conditions: protein: recombinant; tags: N-terminal GST; dsDNA, one strand shown. The gist of the method:
as §1

Another experiment concerns the target T7, ETV3L (Homo sapiens, UniProt Q6ZN32 1-361).
T7 sequence: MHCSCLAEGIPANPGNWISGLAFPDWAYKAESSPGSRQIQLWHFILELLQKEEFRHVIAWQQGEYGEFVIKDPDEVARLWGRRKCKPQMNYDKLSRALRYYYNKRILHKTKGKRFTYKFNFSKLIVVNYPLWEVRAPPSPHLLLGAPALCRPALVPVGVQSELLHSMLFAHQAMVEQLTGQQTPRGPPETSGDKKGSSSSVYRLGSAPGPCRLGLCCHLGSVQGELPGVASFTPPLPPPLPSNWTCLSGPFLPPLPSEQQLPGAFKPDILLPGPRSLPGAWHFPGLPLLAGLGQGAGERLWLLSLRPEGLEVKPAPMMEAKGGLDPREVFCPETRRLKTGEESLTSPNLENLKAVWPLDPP
Conditions: protein: recombinant; tags: N-terminal GST; dsDNA, one strand shown. The gist of the method:
as §1

For the next experiment, the target named is T8, ETS2 (Homo sapiens, UniProt P15036 1-469).
T8 sequence: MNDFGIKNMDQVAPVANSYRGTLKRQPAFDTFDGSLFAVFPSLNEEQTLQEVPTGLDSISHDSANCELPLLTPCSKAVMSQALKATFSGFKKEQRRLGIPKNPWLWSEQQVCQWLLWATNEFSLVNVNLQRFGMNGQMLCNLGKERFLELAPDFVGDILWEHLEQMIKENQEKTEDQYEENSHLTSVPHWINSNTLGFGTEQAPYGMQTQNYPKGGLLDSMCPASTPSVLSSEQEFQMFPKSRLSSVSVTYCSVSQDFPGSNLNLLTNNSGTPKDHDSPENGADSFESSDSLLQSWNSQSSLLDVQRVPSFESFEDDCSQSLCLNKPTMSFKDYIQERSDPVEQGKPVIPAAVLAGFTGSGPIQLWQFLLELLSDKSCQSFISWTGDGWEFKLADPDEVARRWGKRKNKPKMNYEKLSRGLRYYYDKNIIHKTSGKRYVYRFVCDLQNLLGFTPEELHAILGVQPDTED
As to conditions: protein: recombinant; tags: N-terminal GST; dsDNA, one strand shown. The method in brief: as §1

A further experiment has as its target T9, SPDEF (Homo sapiens, UniProt O95238 1-335).
T9 sequence: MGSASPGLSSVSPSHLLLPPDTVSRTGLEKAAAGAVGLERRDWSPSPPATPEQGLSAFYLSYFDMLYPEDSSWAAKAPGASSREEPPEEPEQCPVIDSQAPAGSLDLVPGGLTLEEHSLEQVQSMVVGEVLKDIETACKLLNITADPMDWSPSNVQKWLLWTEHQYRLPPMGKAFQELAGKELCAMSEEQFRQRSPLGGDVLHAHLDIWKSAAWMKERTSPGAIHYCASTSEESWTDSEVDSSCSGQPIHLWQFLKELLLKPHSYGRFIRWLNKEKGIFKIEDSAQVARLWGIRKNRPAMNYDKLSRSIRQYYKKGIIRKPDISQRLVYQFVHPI
As to conditions: protein: recombinant; tags: N-terminal GST; dsDNA, one strand shown. The gist of the method: as §1

The target in a further experiment is T10, ETV7 (Homo sapiens, UniProt Q9Y603 1-341).
T10 sequence: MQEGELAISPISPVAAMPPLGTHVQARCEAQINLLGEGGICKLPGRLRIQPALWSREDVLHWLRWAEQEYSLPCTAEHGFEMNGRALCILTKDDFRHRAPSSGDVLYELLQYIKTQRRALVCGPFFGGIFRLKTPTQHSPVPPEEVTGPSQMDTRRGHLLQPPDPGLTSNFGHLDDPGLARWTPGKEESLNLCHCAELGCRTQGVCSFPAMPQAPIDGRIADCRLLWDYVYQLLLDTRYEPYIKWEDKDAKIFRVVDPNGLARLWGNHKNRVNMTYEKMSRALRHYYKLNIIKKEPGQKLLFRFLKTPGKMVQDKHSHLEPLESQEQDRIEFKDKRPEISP
As to conditions: protein: recombinant; tags: N-terminal GST; dsDNA, one strand shown. The method in brief:
as §1

In another experiment the target is T11, ELF5 (Homo sapiens, UniProt Q9UKW6-2 1-255).
T11 sequence: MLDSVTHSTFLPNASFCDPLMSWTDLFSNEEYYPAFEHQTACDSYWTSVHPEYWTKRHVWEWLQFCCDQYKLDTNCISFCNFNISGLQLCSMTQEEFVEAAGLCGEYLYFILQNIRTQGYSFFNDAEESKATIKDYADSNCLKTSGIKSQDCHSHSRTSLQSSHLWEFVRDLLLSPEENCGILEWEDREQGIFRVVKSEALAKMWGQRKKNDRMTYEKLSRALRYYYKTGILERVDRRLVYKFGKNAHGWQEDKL
Conditions: protein: recombinant; tags: N-terminal GST; dsDNA, one strand shown. The method in brief: as §1

In the next experiment the target is T12, ETV3 (Homo sapiens, UniProt P41162-2 1-143).
T12 sequence: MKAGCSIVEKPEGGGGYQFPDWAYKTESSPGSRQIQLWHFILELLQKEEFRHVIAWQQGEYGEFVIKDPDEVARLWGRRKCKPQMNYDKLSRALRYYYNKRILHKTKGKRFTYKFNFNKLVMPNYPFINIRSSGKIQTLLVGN
As to conditions: protein: recombinant; tags: N-terminal GST; dsDNA, one strand shown. The gist of the method: as §1

For another experiment, the target named is ETV6 (Homo sapiens, UniProt P41212 1-452). As to conditions: protein: recombinant; tags: N-terminal GST; dsDNA, one strand shown. The gist of the method:
as §1

Sequence of ETV1 (P50549 whole entry): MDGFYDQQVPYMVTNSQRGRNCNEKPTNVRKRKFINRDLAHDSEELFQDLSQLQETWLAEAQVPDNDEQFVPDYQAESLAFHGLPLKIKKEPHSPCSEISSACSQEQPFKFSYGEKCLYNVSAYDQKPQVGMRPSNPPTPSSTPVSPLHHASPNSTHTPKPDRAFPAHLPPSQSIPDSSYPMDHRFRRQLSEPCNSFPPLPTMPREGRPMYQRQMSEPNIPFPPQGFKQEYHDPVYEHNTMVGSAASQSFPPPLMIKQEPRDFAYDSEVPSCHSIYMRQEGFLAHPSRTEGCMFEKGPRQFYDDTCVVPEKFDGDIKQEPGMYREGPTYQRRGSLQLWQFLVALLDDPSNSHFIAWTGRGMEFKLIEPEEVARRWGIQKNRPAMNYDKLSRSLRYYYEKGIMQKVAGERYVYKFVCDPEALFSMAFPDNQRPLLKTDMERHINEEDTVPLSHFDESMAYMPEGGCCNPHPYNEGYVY
Sequence of CRX (O43186 whole entry): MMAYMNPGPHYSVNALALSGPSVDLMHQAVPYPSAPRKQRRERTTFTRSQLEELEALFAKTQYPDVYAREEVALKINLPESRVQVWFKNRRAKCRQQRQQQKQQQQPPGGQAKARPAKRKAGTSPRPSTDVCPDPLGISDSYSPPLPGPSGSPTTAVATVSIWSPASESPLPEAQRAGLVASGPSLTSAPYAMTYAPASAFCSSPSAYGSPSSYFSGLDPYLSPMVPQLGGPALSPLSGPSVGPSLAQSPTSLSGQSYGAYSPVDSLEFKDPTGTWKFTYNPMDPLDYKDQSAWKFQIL
Sequence of ETV5 (P41161 whole entry): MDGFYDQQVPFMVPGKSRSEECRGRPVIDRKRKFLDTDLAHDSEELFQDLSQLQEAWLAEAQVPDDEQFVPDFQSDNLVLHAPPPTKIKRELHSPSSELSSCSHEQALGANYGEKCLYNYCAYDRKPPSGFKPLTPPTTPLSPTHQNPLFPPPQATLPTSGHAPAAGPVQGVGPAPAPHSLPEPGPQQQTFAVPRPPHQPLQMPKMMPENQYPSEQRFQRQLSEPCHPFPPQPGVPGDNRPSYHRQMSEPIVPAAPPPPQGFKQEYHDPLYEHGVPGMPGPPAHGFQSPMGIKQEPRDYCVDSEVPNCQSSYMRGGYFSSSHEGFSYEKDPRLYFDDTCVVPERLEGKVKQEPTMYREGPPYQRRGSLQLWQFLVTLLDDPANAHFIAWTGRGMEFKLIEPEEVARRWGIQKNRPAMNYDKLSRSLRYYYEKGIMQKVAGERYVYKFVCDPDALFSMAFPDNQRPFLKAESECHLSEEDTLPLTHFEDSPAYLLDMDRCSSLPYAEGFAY
Sequence of ETV6 (P41212 whole entry): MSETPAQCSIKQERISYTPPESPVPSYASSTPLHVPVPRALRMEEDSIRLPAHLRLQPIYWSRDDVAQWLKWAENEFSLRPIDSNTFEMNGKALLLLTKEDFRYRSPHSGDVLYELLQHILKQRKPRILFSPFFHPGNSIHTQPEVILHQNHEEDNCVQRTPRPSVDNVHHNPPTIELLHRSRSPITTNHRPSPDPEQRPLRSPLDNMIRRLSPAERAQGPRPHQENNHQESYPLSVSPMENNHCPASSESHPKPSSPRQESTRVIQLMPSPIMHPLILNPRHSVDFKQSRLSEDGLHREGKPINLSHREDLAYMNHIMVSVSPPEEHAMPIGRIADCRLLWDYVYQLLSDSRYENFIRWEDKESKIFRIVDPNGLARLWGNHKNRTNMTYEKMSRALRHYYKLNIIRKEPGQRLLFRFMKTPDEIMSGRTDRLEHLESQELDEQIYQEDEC
Sequence of ELF4 (Q99607 whole entry): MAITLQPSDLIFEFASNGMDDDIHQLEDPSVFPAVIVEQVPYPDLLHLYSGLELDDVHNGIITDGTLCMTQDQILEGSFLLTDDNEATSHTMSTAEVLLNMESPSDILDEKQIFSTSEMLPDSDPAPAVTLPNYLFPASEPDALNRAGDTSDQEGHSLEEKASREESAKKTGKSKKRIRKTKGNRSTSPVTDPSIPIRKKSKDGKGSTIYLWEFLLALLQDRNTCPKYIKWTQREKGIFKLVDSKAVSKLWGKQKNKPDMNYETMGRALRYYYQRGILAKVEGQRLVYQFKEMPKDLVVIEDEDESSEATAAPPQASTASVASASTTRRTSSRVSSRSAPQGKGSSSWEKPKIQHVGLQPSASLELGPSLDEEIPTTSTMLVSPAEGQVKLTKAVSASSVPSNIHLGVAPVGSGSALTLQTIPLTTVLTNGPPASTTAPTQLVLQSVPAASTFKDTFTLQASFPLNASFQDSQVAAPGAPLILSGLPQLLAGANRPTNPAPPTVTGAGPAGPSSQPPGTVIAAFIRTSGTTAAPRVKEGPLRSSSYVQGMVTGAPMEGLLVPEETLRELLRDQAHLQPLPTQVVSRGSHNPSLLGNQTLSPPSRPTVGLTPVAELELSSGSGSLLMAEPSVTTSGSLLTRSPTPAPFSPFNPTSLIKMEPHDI
Sequence of HSF1 (Q00613 whole entry): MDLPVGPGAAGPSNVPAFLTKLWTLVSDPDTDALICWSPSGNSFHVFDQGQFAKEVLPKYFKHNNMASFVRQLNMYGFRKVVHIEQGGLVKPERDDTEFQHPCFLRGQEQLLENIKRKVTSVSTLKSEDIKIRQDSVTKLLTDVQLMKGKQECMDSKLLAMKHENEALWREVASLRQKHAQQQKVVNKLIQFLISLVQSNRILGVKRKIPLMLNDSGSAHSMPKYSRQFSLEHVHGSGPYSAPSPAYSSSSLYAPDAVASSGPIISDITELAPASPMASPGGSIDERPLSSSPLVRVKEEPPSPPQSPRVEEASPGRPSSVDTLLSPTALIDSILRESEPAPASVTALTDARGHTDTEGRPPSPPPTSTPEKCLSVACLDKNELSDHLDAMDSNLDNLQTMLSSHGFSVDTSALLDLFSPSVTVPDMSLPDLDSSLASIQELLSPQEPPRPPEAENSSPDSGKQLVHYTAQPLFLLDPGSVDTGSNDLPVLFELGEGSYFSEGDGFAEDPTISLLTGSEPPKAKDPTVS

In the case of TCCCGG, the binding signal in the experiment with FEV is 2.09 fold enrichment (6-mer frequency, TF over GST control); with ETV5, 2.27 fold enrichment (6-mer frequency, TF over GST control); in the experiment with HSF1, 1.37 fold enrichment (6-mer frequency, TF over GST control); in the experiment with SPIC, 2.35 fold enrichment (6-mer frequency, TF over GST control); in the experiment with ELF4, 2 fold enrichment (6-mer frequency, TF over GST control); with ELK4, 1.91 fold enrichment (6-mer frequency, TF over GST control). The binding signal in the experiment with ETV2 is 2 fold enrichment (6-mer frequency, TF over GST control); in the experiment with ELF3 it was 2.17 fold enrichment (6-mer frequency, TF over GST control); in the experiment with CRX it was 1.41 fold enrichment (6-mer frequency, TF over GST control); with ETV1, 2.21 fold enrichment (6-mer frequency, TF over GST control); with ERF, 1.77 fold enrichment (6-mer frequency, TF over GST control); in the experiment with ETV3L, 2.2 fold enrichment (6-mer frequency, TF over GST control). The binding signal in the experiment with ETS2 was 2.34 fold enrichment (6-mer frequency, TF over GST control); in the experiment with SPDEF, 2.76 fold enrichment (6-mer frequency, TF over GST control); with ETV7 it was 1.92 fold enrichment (6-mer frequency, TF over GST control); in the experiment with ELF5, 3.07 fold enrichment (6-mer frequency, TF over GST control); in the experiment with ETV3, 2.44 fold enrichment (6-mer frequency, TF over GST control); in the experiment with ETV6, 2.46 fold enrichment (6-mer frequency, TF over GST control).

Values taken from publication PMC7862700, “An all-to-all approach to the identification of sequence-specific readers for epigenetic DNA modifications on cytosine”.
